High-throughput results deposited in PubChem BioAssay by National Center for Advancing Translational Sciences (NCATS).
This is a sample that favours compounds with a hit; in the whole collection about 12% have one here.
JMJD2A Tudor inh: qHTS Assay for Inhibitors of JMJD2A-Tudor Domain | Lysine-specific demethylase 4A (Homo sapiens), O75164 | AlphaScreen JMJD2A-Tudor / H3K4me3 peptide binding | Potency, µM (series often up to 114 µM), hits mostly inhibitors | hit rate 4.4% among 390,000 | AID 504339, 2011; further: nearly all actives have a fitted effect of over 50% in size
BAZ2B inh: qHTS Assay for Inhibitors of BAZ2B. Bromodomain adjacent to zinc finger domain protein 2B (Homo sapiens), Q9UIF8. AlphaScreen BAZ2B-H3K14Ac peptide displacement. Potency, µM (series often up to 114 µM), usual class: inhibitors. hit rate 4.4% among 360,000; further: nearly all actives have a fitted effect of over 60% in size
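In this displacement format the biotinylated H3(5-23) peptide acetylated at Lys14 serves as ligand at 50 nM, with BAZ2B at 50 nM in PBS pH 7.4 containing 0.01% Tween-20. Donor and acceptor beads are 10 ug/mL final.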
HP1b chromo inh: HTS for Inhibitors of HP1-beta Chromodomain Interactions with Methylated Histone Tails; AlphaScreen HP1-beta / biotin-H3K9me3 peptide binding; hit rate 0.56% among 390,000; AID 540317, 2011; Potency, µM (titrated, usually from 114 µM), hits mostly inhibitors; further: nearly all actives have a fitted effect of over 70% in size
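AlphaScreen: HP1-beta (50 nM) preformed 30 min with biotin-H3(1-18)K9me3 peptide (50 nM) in PBS pH 7.4, 0.01% Tween-20. Compound added for 30 min at RT, then streptavidin donor/nickel chelate acceptor beads (10 ug/mL) for 30 min.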
Sfp PPTase inh: qHTS Assay for Inhibitors of Bacillus subtilis Sfp phosphopantetheinyl transferase (PPTase) | 4'-phosphopantetheinyl transferase ffp (Bacillus subtilis), Q9F4F7 | Biochemical Sfp PPTase activity, qHTS | Potency, µM, actives largely listed as inhibitors | hit rate 3.5% among 310,000 | AID 1490, 2009;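 further: the enzyme is Sfp with the accession as filed and its product quenches rhodamine fluorescence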
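Fluorescence-quenching assay: 15 nM Sfp-PPTase preincubated 15 min at room temperature with compound, then 5 uM rhodamine-CoA and 12.5 uM BHQ-2-labelled YbbR peptide added. Fluorescence (ex 525/em 598 nm) read at start and after 30 min; difference gives rate.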
L3MBTL1 block: qHTS Assay for the Inhibitors of L3MBTL1; Lethal(3)malignant brain tumor-like protein 1 (Homo sapiens), Q9Y468; AlphaScreen L3MBTL1–H3K9me1 peptide binding; hit rate 0.66% among 230,000; Potency, µM (titrated, usually from 57.1 µM), actives largely listed as inhibitors; further: nearly all actives have a fitted effect of over 60% in size
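Displacement of a biotinylated histone H3(1-15) peptide monomethylated at Lys9 (75 nM) from L3MBTL1 (50 nM) was measured by AlphaScreen after a 30 min room-temperature compound incubation; cefsulodin titration served as intraplate control.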
G9a inh-1: qHTS Assay for Inhibitors of Histone Lysine Methyltransferase G9a; G9a H3K9 monomethylation, AlphaScreen, 2 h; Potency, µM (top dose mostly 102 µM), actives largely listed as inhibitors; hit rate 8.8% among 350,000; AID 504332, 2011; further: nearly all actives have a fitted effect of over 75% in size
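Signal arises when biotinylated H3K9 peptide, once monomethylated, bridges streptavidin donor and antibody-captured acceptor beads. Enzyme at 20 nM was preincubated 15 min with test compounds; peptide 500 nM and SAM 20 uM then reacted for 2 h.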
G9a inh-2: qHTS Assay for Inhibitors of Histone Lysine Methyltransferase G9a: Hit Confirmation. hit rate 89% among 370. shares compounds with JMJD2A Tudor inh. Potency, µM, actives largely listed as inhibitors. G9a H3K9 monomethylation, AlphaScreen, 2 h; further: nearly all actives have a fitted effect of over 65% in size
Large screens that a line does not name were inactive (follow-up assays come after a bar, where shown). The call rests on the fitted dose curve; in most records, active means well fitted curve in the direction sought with a large enough effect; inconclusive means small, poorly fitted or top-dose-only effect, or another doubt; inactive means no such curve, though single readings can be large; an effect the other way counts as inactive or inconclusive.

O=C1c2ccccc2-c2c1nc1c([n+]2[O-])CCCC1	G9a inh-1 inconclusive
COc1ccc(CCNCc2ccncc2)cc1OC	JMJD2A Tudor inh 11µM, BAZ2B inh 50µM, HP1b chromo inh inconclusive, Sfp PPTase inh 45µM, G9a inh-1 2.5µM (no result: L3MBTL1 block) | G9a inh-2 45
COc1ccc(CN2CCN(Cc3ccccc3OC)CC2)cc1	JMJD2A Tudor inh 4µM, BAZ2B inh 25µM, HP1b chromo inh inconclusive, Sfp PPTase inh inconclusive, G9a inh-1 2µM (no result: L3MBTL1 block) | G9a inh-2 3.6
Cc1ccc(-n2c(/C=C\c3ccc(F)c(F)c3)nc3ccccc3c2=O)c(C)c1	none (no result: Sfp PPTase inh, L3MBTL1 block)
COc1ccc(CC(C)NCCc2ccc(OC)c(OC)c2)cc1 (stereo unspecified)	none
Cc1cccc(OCC(=O)N2CCN(Cc3ccncc3)CC2)c1	JMJD2A Tudor inh 1.3µM, BAZ2B inh 18µM, Sfp PPTase inh inconclusive, G9a inh-1 2.5µM (no result: L3MBTL1 block) | G9a inh-2 8.9
COc1ccc(OCC(=O)N2CCN(Cc3cccc(OC)c3OC)CC2)cc1	JMJD2A Tudor inh 7.9µM, BAZ2B inh 50µM, HP1b chromo inh inconclusive, G9a inh-1 2µM (no result: Sfp PPTase inh, L3MBTL1 block) | G9a inh-2 29
